Shown are actives, neighbours in structure and some others; about 3.4% of the full set was active somewhere.
HSP90 refold inh = inhibitors of HSP90 luciferase refolding in rabbit reticulocyte lysate; luciferase refolding luminescence, 3 h; actives 0.91% (n = 290,000); inhibition, % at 5.6 µM;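 active = inhibition above the screen-wide mean plus 3 SD, computed separately per campaign, cut at about 16% in these data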;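 note: 0% = DMSO wells and 100% = 60 µM geldanamycin wells; inhibitors lower the luminescence because luciferase stays unfolded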
AI-2 QS mod = Vibrio harveyi AI-2 quorum sensing modulation; Vibrio harveyi JMH597 AI-2 luminescence/OD600 ratio, 9 h; active compounds read low; strain lacks LuxN and CqsS sensors; 0 = neutral-control median; activity change, % at 7.5 µM; actives 0.4% (n = 300,000); AID 2094; in the data active = activity change below about -75%, passing the limit was not always enough;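 note: luminescence divided by OD600 gain over 9 h not by final OD600 alone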
FXN GAA850 act = activators of GAA850 frataxin (FXN) promoter. actives 0.56% (n = 360,000). HEK293 lucGAA850 FXN promoter luciferase reporter, 24 h; percent of 10 µM SAHA response. activation, % at 6 µM;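 active = activation above the average of all compounds screened plus 3 SD, cutoff fixed separately per campaign, cut at about 7.5% in these data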;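 note: 0% = DMSO wells and 100% = 10 µM SAHA wells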
PG9 binder = PG9 antibody binding by small molecule | actives 0.43% (n = 360,000) | AID 624416 | TR-FRET gp120-PG9 antibody binding | inhibition, % at 6.7 µM; in the data active = inhibition above about 8.5%
HSF1 inhib = HSF1 inhibition. actives 0.77% (n = 300,000). activity change, negative = inhibition, % at 7.5 µM (by protocol). NIH3T3-HGL HSE-luciferase, MG132-induced, luminescence 8 h; active compounds read low;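 active = more than half of replicate wells show activity change below -50%, luminescence cut by over half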;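 note: luciferase reports HSF-1 transcriptional activity via heat shock element; 0% = median of DMSO wells and -100% = zero luminescence signal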
SMARCA2 act = activators of SMARCA2 function; MG213 cells, MMTV-luciferase reporter, dexamethasone, overnight; activation, % at 9.1 µM; actives 1% (n = 370,000); AID 652017; in the data active = activation above about 7.8%;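 note: 0% = vehicle wells and 100% = reference activator wells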
Starred values were filed as active, the others as inactive; . = no result given.

SMILES | HSP90 refold inh | AI-2 QS mod | FXN GAA850 act | PG9 binder | HSF1 inhib | SMARCA2 act
O=C(Nc1cccc([N+](=O)[O-])c1)OCc1ccc2c(c1)OCO2 | . | . | . | -1 | . | -1
CC1(C)C=C2C(=NN(c3ccccc3)C(N)=C2C#N)CO1 | -1 | 39 | -2 | -1 | -71* | -1
Oc1ccc(Cl)cc1N=Cc1sc2ccccc2c1Cl | 64* | 0 | 1 | -3 | 12 | 1
O=C(Nc1ccc2c(c1)OCCO2)c1cccc(C(=O)Nc2ccc3c(c2)OCCO3)c1 | -2 | 0 | 4 | 2 | 20 | -1
COc1ccc(C2OCC(C)(C)CO2)cc1OC | . | . | 2 | 0 | . | 2
CSc1cccc(NC(=S)N2CCC(N(C)C3CCCC3)CC2)c1 | -2 | 8 | 1 | 0 | -73* | -2
COc1ccc2cc3cc(C(=O)N4CCN(C5CCCCC5)CC4)oc3nc2c1 | 3 | -8 | -1 | . | 3 | .
CC(=O)c1ccc(NC(=O)C2C3C=CC(O3)C2C(=O)O)cc1 (stereo unspecified) | 2 | 13 | 2 | 0 | 11 | -1
COc1ccc(C(c2c(O)nc(SC)n(C)c2=O)c2c(O)nc(SC)n(C)c2=O)cc1O | -1 | -89* | -1 | -2 | -5 | -1
S=C1NCCOc2ccccc21 | . | . | . | 1 | . | -3
O=C(Nc1ccc(N2C(=O)C3C4C=CC(C4)C3C2=O)cc1)Nc1nncs1 (stereo unspecified) | . | 8 | -3 | 2 | -86* | 7
O=C(N/N=C/c1cc([N+](=O)[O-])ccc1O)NC12CC3CC(CC(C3)C1)C2 | 14 | 34 | -7 | -1 | -50* | -5
COc1ccc(Nc2ncnc3c2c(C)c(C)n3CCCN(C)C)cc1 | 7 | 2 | -3 | -2 | -54* | 2
O=C(C=Cc1ccccc1Cl)c1ccccc1 | . | . | 3 | -2 | . | 6
NC(=O)c1ccsc1NC(=O)C1CCCCC1 | -2 | 20 | 1 | 1 | -57* | 1
COCc1[nH]nc2c1C(c1ccc(C)cc1)N(Cc1ccccc1)C2=O (stereo unspecified) | . | . | . | -1 | . | 0
CCOc1cc(CNc2ccc3c(c2)OCCO3)cc(Br)c1OCC(N)=O | -2 | 30 | -5 | -1 | -74* | -5
Cc1c(NCc2cc(Cl)cc(Cl)c2O)c(=O)n(-c2ccccc2)n1C | 5 | 15 | -2 | -1 | 2 | -3
C#CCOCCOCCOCCNc1nc(N2CCN(C(=O)C(Cc3cc4ccccc4[nH]3)n3cc(C(N)Cc4ccc(O)cc4)nn3)CC2)nc(N2CCN(C(=O)C(Cc3cc4ccccc4[nH]3)n3cc(C(N)Cc4ccc(O)cc4)nn3)CC2)n1 (stereo unspecified) | 23* | 47 | . | . | -6 | .
COc1ccc(S[C@]2(C(=O)N3CCN(c4ncccn4)CC3)CC(=O)N(P(=O)(OC)OC)[C@@H]2c2ccc(OC)cc2)cc1 | . | . | . | . | . | -1
CCN1C(=NCCc2cccs2)N[C@@H](c2cccs2)C(C(=O)OC)=C1C | 0 | 12 | -5 | . | -60* | .
COc1ccc(NC(=O)c2ccco2)cc1N | -3 | 10 | 2 | -3 | -57* | 1
C/C(N)=C(/C#N)C(=O)CSc1nc2ccccc2c(=O)n1-c1ccc(C)cc1 | 3 | -1 | . | . | 3 | .
CCOC(=O)N1CCC(N(CCN(C)C)C(=S)Nc2cccc(SC)c2)CC1 | 3 | 10 | 0 | -2 | -19 | -2
O=C(Nc1ccc(Nc2ccccc2)cc1)c1ccco1 | 0 | -96* | 3 | -4 | 31 | 0
SMILES | HSP90 refold inh | AI-2 QS mod | FXN GAA850 act | PG9 binder | HSF1 inhib | SMARCA2 act
Nc1c(-c2ccc(Cl)cc2)cnc2c(-c3ccc(F)cc3)cnn12 | -3 | 13 | 6 | -2 | 4 | 6
O=C(CNC(=O)C1CCCCC1)NC1=NCCS1 | -1 | 7 | 1 | 1 | -88* | 1
Cc1nc2ccc([N+](=O)[O-])cc2nc1C | 4 | -13 | 0 | -2 | -4 | -2
CC1CCCN(C(=O)N2c3ccccc3Sc3ccccc32)C1 (stereo unspecified) | -2 | 0 | 0 | -1 | 10 | 2
CC1(C)CC(=Cc2ccccc2[N+](=O)[O-])C(=O)c2ccccc21 | . | . | -2 | -1 | . | 7.9*
Cc1cc(N/N=C/c2ccc([N+](=O)[O-])o2)nc2ccccc12 | 6 | 54 | 4 | -6 | 43 | 1
CCS(=O)(=O)c1ccc(O)c(NC(=O)/C=C/c2ccc(Cl)cc2)c1 | -3 | -83* | 0 | 0 | 4 | -4
CC(C)(C)c1ccc(C(=O)c2c[nH]c(C(=O)NCCc3ccccn3)c2)cc1 | 16* | 29 | 2 | 4 | 0 | 0
O=C(O)c1cc(-c2ccc(/C=N/Nc3ccc(Cl)cc3)o2)ccc1Cl | -4 | -1 | 0 | -1 | 2 | -1
O=C(NC(=S)NNC(=O)c1cccs1)c1ccc(Br)o1 | -1 | -88* | -1 | -1 | 5 | -3
Cc1ccc(C(=O)C2CCN(CC(=O)N3CCCC3)CC2)cc1 | . | . | . | . | . | -5
COc1ccc(CSc2nc3nc(C)cc(C)n3n2)cc1F | 0 | 14 | 1 | -2 | 0 | -1
Cc1[nH]n(-c2ccccc2)c(=O)c1C(c1ccccc1C(=O)O)c1c(C)[nH]n(-c2ccccc2)c1=O | 3 | 25 | -2 | -1 | -1 | -2
Cn1c(/C=C/c2ccccc2)nc2ccccc2c1=O | 2 | 4 | 6 | -3 | -80* | 1
Cc1c(Nc2cc(Cl)c3nonc3c2[N+](=O)[O-])c(=O)n(-c2ccccc2)n1C | 2 | . | 13* | 0 | . | -13
COc1cc2c(c(OC)c1)C(=O)O[C@H](C)C[C@@H]1O[C@H]1CCCCC(=O)C2 | . | . | . | . | . | -7
CC(=O)Nc1cccc(-c2cc(C(C)=O)c3n(c2=O)CCC3)c1 | . | . | . | . | . | 1
Cc1cccc2nc(-c3cccc(NC(=O)Cc4ccccc4)c3)cn12 | 1 | 1 | 4 | 0 | 8 | 13*
COc1ccc(-n2c(COc3ccccc3)nnc2SCc2nc3ccccc3[nH]2)cc1 | . | . | . | . | . | -3
CC1Cc2ccccc2N1C(=O)CSc1ncccc1C(=O)O (stereo unspecified) | -2 | 10 | 0 | 3 | -78* | 0
O=C1NCCCC1C(=O)N/N=C/c1ccc(Cl)cc1 (stereo unspecified) | -2 | -49 | 0 | -2 | -2 | 0
CCOC(=O)[C@H]1[C@H]2COc3ccc(Br)cc3[C@H]2N2C(=O)CN(Cc3ccc(Cl)cc3)C(=O)[C@@]12C | . | . | 3 | 0 | . | -1
CCCOC(=O)c1ccc(-c2ccc(C=O)o2)cc1 | 36* | -1 | 2 | 1 | 29 | 5
COCC(=O)Nc1nc2ccccc2s1 | -2 | 29 | 1 | -2 | 4 | 4
O=C(NC1=NCCS1)c1cccc(F)c1 | . | 15 | 2 | 1 | 3 | 1

Bioassay records deposited in PubChem BioAssay by several laboratories.
